# In PubChem BioAssay AID1694 (National Center for Advancing Translational Sciences (NCATS), 2009):
# Records with an inconclusive call do not appear. Unmarked numbers belong to inactive results. The source made the active and inactive calls. Calls follow the shape of the dose curve; as a rule, active = well fitted curve in the direction sought with a large enough effect; inconclusive = small, poorly fitted or top-dose-only effect, or another doubt; inactive = no such curve, though single readings can be large or run the other way.
# Assay: Confirmation Concentration-Response Assay for Inhibitors of Tau Fibril Formation, Total Fluorescence Counterscreen for Fluorescence Polarization
# Details: Alexa594-tau K18 total fluorescence counterscreen, interference, tau K18 with P301L mutation; series mostly up to 100 µM; fluorescence change, negative = quenching: at the top concentration
# Source text: NIH Molecular Libraries Probe Production Network [MLPCN] NIH Chemical Genomics Center [NCGC] MLPCN Grant: X01 MH083262-01 Assay Provider: Carlo Ballatore, University of Pennsylvania NCGC Assay Overview: The microtubule-associated protein tau is an abundant protein in the axons of neurons that stabilizes microtubules. With its ability to modulate microtubule dynamics, tau contributes directly or indirectly, to key structural and regulatory cellular functions. Particularly important is the influence tau exerts on axonal transport, which allows signaling molecules, trophic factors and other essential cellular constituents to travel along the axons. Under pathological conditions, tau becomes sequestered into insoluble aggregates called neurofibrillary tangles. This phenomenon is believed to have pathological consequences by promoting axonal transport deficits that ultimately lead to synaptic dysfunction and neuronal loss. To identify inhibitors of tau aggregation, a heparin-induced tau fibril formation assay was used that employed a recombinantly expressed fragment of tau, K18 (Q242-E372), bearing a P301L mutation (Gustke et al. 1994; Hong et al. 1998). […] Total fluorescence (555 nm excitation and 632 nm emission) was measured to identify fluorescent or absorbent compounds at this wavelength. Such compounds may be artifacts that interfere with the Alexa 594 Tau fluorescence polarization assay. Gustke, N., B. Trinczek, et al. (1994). "Domains of tau protein and interactions with microtubules." Biochemistry 33(32): 9511-22. Hong, M., V. Zhukareva, et al. (1998). "Mutation-specific functional impairments in distinct tau isoforms of hereditary FTDP-17." Science 282(5395): 1914-7. Li, W. and V. M. Lee (2006). "Characterization of two VQIXXK motifs for tau fibrillization in vitro." Biochemistry 45(51): 15692-701. von Bergen, M., S. Barghorn, et al. (2001). "Mutations of tau protein in frontotemporal dementia promote aggregation of paired helical filaments by enhancing local beta-structure." J Biol Chem 276(51): 48165-74.
# For screening, 2 uL/well human K18 P301L (15 uM unlabeled and 0.24 uM Alexa 594-labeled tau final concentrations) in reagent buffer (100 mM sodium acetate pH 7) was dispensed into black solid 1536-well plates (Grenier) using a solenoid-based dispenser. Following transfer of 23 nL compound or DMSO vehicle by a pin tool, 2 uL/well heparin (20 uM final concentration) in reagent buffer was added and the plate centrifuged 15 s at 1000 RPM. Plates were incubated 6 hr at 37 C and then 1 uL/well ThT (30 uM final concentration) was added. After a 1 hr ambient incubation, the plates were read by an Envision (Perkin Elmer) to monitor Alexa 594 FP (555 nm excitation and 632 nm emission). Keywords: NIH Roadmap, MLPCN, MLI, MLSMR, NCGC, qHTS, tau, tauopathies, Alzheimer's disease, fibril, neurodegeneration, aggregation
SMILES,"fluorescence change, negative = quenching",Potency
COc1ccc(-n2nc(C(=O)O)c3csc(N)c3c2=O)cc1,-15.8% [at 57.1 µM],–
Cn1cc(Cl)c(C(=O)Nc2cccc(Cl)c2Cl)n1,2.07%,–
CCOC(=O)c1nn(-c2ccccc2F)c(=O)c2c(N)scc12,-6.67% [at 57.1 µM],–
Nc1nn(-c2ccccc2)c(=O)c2c(N)scc12,-1.43% [at 57.1 µM],–
Nc1c(-c2ccncc2)cc[nH]c1=O,-12.5%,–
CC(C)c1ccc(NS(=O)(=O)c2ccc3[nH]cc(C(=O)NCCc4ccccc4)c(=O)c3c2)cc1,-9.83%,–
CN(C)C(=O)c1ccc(-c2cc[nH]c(=O)c2N)cc1,-10.2%,–
O=C(O)CC1S/C(=N/N=C/c2ccc(-c3ccccc3[N+](=O)[O-])o2)NC1=O (stereo not given),4.83%,–
Cc1ccc(NC(=O)N2CCN(c3ccccn3)CC2)cc1,5.36%,–
Cc1ccc(C2=NNC(=Nc3ccc(F)cc3)SC2)cc1,-13.1%,–
COc1ccc2[nH]c(=O)c(CNc3cccc(C)c3)cc2c1,-6.53%,–
COc1cccc(/C=C2/SC(=S)N(CC(=O)Nc3nnc(C)s3)C2=O)c1,-9.01% [at 57.1 µM],–
CCOC(=O)c1c(N)sc2c1CCOC2,17.4% [at 57.1 µM],–
CCOC(=O)c1nn(-c2cccc(C(F)(F)F)c2)c(=O)c2c(N)scc12,–,1580 nM [quencher] (active)
O=C(NCc1cccnc1)C1CCN(S(=O)(=O)c2cccs2)CC1,-5.66%,–
O=C(Nc1cccc(-c2nc3ccccc3o2)c1)c1cc([N+](=O)[O-])ccc1N1CCOCC1,-5.59%,–
O=S(=O)(c1ccc(N=C2NN=C(c3cc(F)ccc3F)CS2)cc1)N1CCOCC1,-19.6%,–
CN(C(=S)Nc1cccnc1)c1ccc(O)cc1,5.46%,–
COC(=O)c1c(NC(=O)CCCOc2ccc(C(C)(C)C)cc2)sc2c1C(C(=O)OC)CC2 (stereo not given),4.07%,–
Nc1scc2c(C(=O)O)nn(-c3ccccc3)c(=O)c12,4.44% [at 57.1 µM],–

SMILES,"fluorescence change, negative = quenching",Potency
Cc1cc2c(N)cccc2nn1,29.3%,–
O=C(Nc1nnc(S(=O)(=O)Nc2ccccc2)s1)C1CCCCC1,-18.2%,–
Nc1c(-c2ccccc2)cc[nH]c1=O,-6.15%,–
COc1ccc2[nH]c(=O)c(CNc3ccccc3OC)cc2c1,-10.1%,–
Cc1ccc(-c2ccc(/C=N/N=C3/NC(=O)C(CC(=O)O)S3)o2)c([N+](=O)[O-])c1 (stereo not given),4.37%,–
Cc1ccc(NCc2cc3cc4c(cc3n(CC(=O)Nc3ccc(C)cc3)c2=O)OCCO4)cc1,-9.33%,–
CCOC(=O)N1CCN(C(=O)CN2C(=O)/C(=C\c3cccc(OC)c3)SC2=S)CC1,-16.9% [at 57.1 µM],–
O=C(Cc1ccccc1)Nc1sc2c(c1C(=O)Nc1ccc(Cl)cc1)CCCC2,–,inactive
COc1ccc(NC(=O)C2CCN(S(=O)(=O)c3c(C)noc3/C=C/c3cccs3)CC2)cc1Cl,-12.3%,–
CN(C)S(=O)(=O)c1cccc(N=C2NN=C(c3ccccc3)CS2)c1,-15.9%,–
CN(c1ccccc1)S(=O)(=O)c1nnc(NC(=O)C2CCCCC2)s1,-17.2%,–
CCN(CC)C(=O)c1nn(-c2ccc(OC)cc2)c(=O)c2c(N)scc12,-20.1% [at 57.1 µM],–
O=C(O)CC1S/C(=N/N=C/c2ccc(-c3ccc(Cl)cc3[N+](=O)[O-])o2)NC1=O (stereo not given),3.16%,–
CCOC(=O)c1nn(-c2ccccc2)c(=O)c2c(N)scc12,–,inactive
CN(C)c1ccc(-c2cc[nH]c(=O)c2N)cc1,-17.8%,–
O=S(=O)(c1ccc(NC(=S)N/N=C/c2ccc(N3CCOCC3)cc2)cc1)N1CCOCC1,2.35%,–
Cc1ccc(C(=O)Nc2nc(=O)n(C(=O)CC(C)C)s2)cc1,2.86%,–
CCn1c(CSc2nccn2C)nc2cc(C(=O)O)ccc21,35.7%,–
COc1c(Cl)cccc1NC(=O)c1c(NC(=O)Cc2ccccc2)sc2c1CCCC2,-3.36% [at 57.1 µM],–
Nc1scc2c(CO)nn(-c3ccccc3)c(=O)c12,-2.64% [at 57.1 µM],–
